# This excerpt belongs to a sample that is enriched for the strongest signals.
# B1: Als1 (Candida albicans), P46590 (protein)
# chain: KTITGVFDSFNSLTWSNAANYAFKGPGYPTWNAVLGWSLDGTSANPGDTFTLNMPCVFKYTTSQTSVDLTADGVKYATCQFYSGEEFTTFSTLTCTVNDALKSSIKAFGTVTLPIAFNVGGTGSSTDLEDSKCFTAGTNTVTFNDGDKDISIDVEFEKSTVDPSGYLYASRVMPSLNKVTTLFVAPQCENGYTSGTMGFSSSNGDVAIDCSNIHIGITKGLNDWNYPVSSESFSYTKTCTSNGIQIKYQNVPAGYRPFIDAYISATDVNQYTLAYTNDYTCAGSRLQSKPFTLRWTGYKNSDAGSNGIVIVATTRTVTDSTTAVTTLPFNPSVDKTKTIEILQPIPTTTITTSYVGVTTSYLTKTAPIGETATVIVDVPYHTTTTVTSEWTGTITTTTTRTNPTDSIDTVVVQVP
# Assays:
# Assay in all cases: glycan array binding signal (z-score within array); higher = stronger binding
# Conditions in all cases: glycan notation: IUPAC condensed, linker removed
# [1] = molecular target: Fuc(a1-2)Gal(b1-3)GalNAc(b1-3)Gal
# Method in brief: (§1)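 The binding signal is a Z-score computed within each array. Data were drawn from 3228 arrays in the Consortium for Functional Glycomics database, restricted to those with a known protein sequence. Scores were averaged over arrays of the same protein sequence at different concentrations or buffers, and over linkers, and negative values can be taken as non-binding.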
# [2] = molecular target: Fuc(a1-2)Gal(b1-3)GlcNAc
# Method in brief: as §1
# [3] = molecular target: Fuc(a1-2)Gal(b1-4)GlcNAc(b1-2)Man(a1-3)[Fuc(a1-2)Gal(b1-4)GlcNAc(b1-2)Man(a1-6)]Man(b1-4)GlcNAc(b1-4)[Fuc(a1-6)]GlcNAc
# Method in brief: as §1
# [4] = molecular target: Fuc(a1-2)Gal6S(b1-4)Glc6S
# Method in brief: as §1
# [5] = molecular target: Fuc(a1-2)[Gal(a1-3)]Gal(b1-3)GalNAc(b1-3)Gal(a1-4)Gal(b1-4)Glc
# Method in brief: as §1
# [6] = molecular target: Fuc(a1-2)[Gal(a1-3)]Gal(b1-4)[Fuc(a1-3)]Glc
# Method in brief: as §1
# [7] = molecular target: Fuc(a1-2)[GalNAc(a1-3)]Gal(b1-3)GlcNAc(b1-2)Man(a1-3)[Fuc(a1-2)[GalNAc(a1-3)]Gal(b1-3)GlcNAc(b1-2)Man(a1-6)]Man(b1-4)GlcNAc(b1-4)[Fuc(a1-6)]GlcNAc
# Method in brief: as §1
# [8] = molecular target: Fuc(a1-2)[GalNAc(a1-3)]Gal(b1-4)GlcNAc(b1-2)Man
# Method in brief: as §1
# [9] = molecular target: Fuc(a1-3)[Gal(b1-4)]Glc6S
# Method in brief: as §1
# [10] = molecular target: Fuc(a1-3)[Gal(b1-4)]GlcNAc(b1-2)Man(a1-3)[Fuc(a1-3)[Gal(b1-4)]GlcNAc(b1-2)Man(a1-6)]Man(b1-4)GlcNAc(b1-4)GlcNAc
# Method in brief: as §1
# [11] = molecular target: Fuc(a1-3)[Gal(b1-4)]GlcNAc(b1-2)Man(a1-3)[Fuc(a1-3)[Gal(b1-4)]GlcNAc(b1-2)Man(a1-6)]Man(b1-4)GlcNAc(b1-4)[Fuc(a1-6)]GlcNAc
# Method in brief: as §1
# [12] = molecular target: Gal(a1-3)Gal(b1-4)Glc
# Method in brief: as §1
# [13] = molecular target: Gal(a1-3)GalNAc
# Method in brief: as §1
# [14] = molecular target: Gal(a1-4)Gal(b1-4)GlcNAc
# Method in brief: as §1
# [15] = molecular target: Gal(b1-3)Gal
# Method in brief: as §1
# [16] = molecular target: Gal(b1-3)GlcNAc(a1-3)Gal(b1-4)GlcNAc
# Method in brief: as §1
# [17] = molecular target: Gal(b1-3)GlcNAc(b1-2)Man
# Method in brief: as §1
# [18] = molecular target: Gal(b1-3)GlcNAc(b1-3)GalNAc
# Method in brief: as §1
# [19] = molecular target: Gal(b1-4)GalNAc(b1-3)[Fuc(a1-2)]Gal(b1-4)GlcNAc
# Method in brief: as §1
# [20] = molecular target: Gal(b1-4)GlcNAc(b1-2)Man(a1-3)[GlcNAc(b1-4)][Gal(b1-4)GlcNAc(b1-2)Man(a1-6)]Man(b1-4)GlcNAc(b1-4)GlcNAc
# Method in brief: as §1
# [21] = molecular target: Gal(b1-4)GlcNAc(b1-2)[Gal(b1-4)GlcNAc(b1-6)]Man(a1-6)[Gal(b1-4)GlcNAc(b1-2)Man(a1-3)]Man(b1-4)GlcNAc(b1-4)GlcNAc
# Method in brief: as §1
# [22] = molecular target: Gal(b1-4)GlcNAc(b1-3)Gal(b1-4)GlcNAc(b1-2)Man(a1-3)[Gal(b1-4)GlcNAc(b1-3)Gal(b1-4)GlcNAc(b1-2)Man(a1-6)]Man(b1-4)GlcNAc(b1-4)GlcNAc
# Method in brief: as §1
# [23] = molecular target: Gal(b1-6)Gal
# Method in brief: as §1
# [24] = molecular target: Gal3S6S(b1-4)GlcNAc6S
# Method in brief: as §1
# [25] = molecular target: Gal4S(b1-4)GlcNAc
# Method in brief: as §1
# [26] = molecular target: GlcA3S(b1-3)Gal(b1-4)GlcNAc(b1-2)Man
# Method in brief: as §1
# [27] = molecular target: GlcNAc(b1-3)Gal
# Method in brief: as §1
# [28] = molecular target: GlcNAc(b1-3)Gal(b1-4)GlcNAc(b1-2)Man(a1-3)[GlcNAc(b1-3)Gal(b1-4)GlcNAc(b1-2)Man(a1-6)]Man(b1-4)GlcNAc(b1-4)[Fuc(a1-6)]GlcNAc
# Method in brief: as §1
# [29] = molecular target: GlcNAc(b1-3)Gal(b1-4)GlcNAc(b1-2)[GlcNAc(b1-3)Gal(b1-4)GlcNAc(b1-6)]Man(a1-6)[GlcNAc(b1-3)Gal(b1-4)GlcNAc(b1-2)Man(a1-3)]Man(b1-4)GlcNAc(b1-4)GlcNAc
# Method in brief: as §1
# [30] = molecular target: GlcNAc(b1-3)Man
# Method in brief: as §1
binder,measurement,setting,value
B1,glycan array binding signal (z-score),[1],3.32
same,glycan array binding signal (z-score),[2],-0.524
same,glycan array binding signal (z-score),[3],1.97
same,glycan array binding signal (z-score),[4],-0.25
same,glycan array binding signal (z-score),[5],-0.049
same,glycan array binding signal (z-score),[6],0.021
same,glycan array binding signal (z-score),[7],-0.413
same,glycan array binding signal (z-score),[8],-0.488
same,glycan array binding signal (z-score),[9],3.38
same,glycan array binding signal (z-score),[10],0.227
same,glycan array binding signal (z-score),[11],0.146
same,glycan array binding signal (z-score),[12],-0.664
same,glycan array binding signal (z-score),[13],-0.407
same,glycan array binding signal (z-score),[14],-0.303
same,glycan array binding signal (z-score),[15],-0.458
same,glycan array binding signal (z-score),[16],-0.432
same,glycan array binding signal (z-score),[17],0.092
same,glycan array binding signal (z-score),[18],-0.05
same,glycan array binding signal (z-score),[19],-0.644
same,glycan array binding signal (z-score),[20],8.37
same,glycan array binding signal (z-score),[21],7.7
same,glycan array binding signal (z-score),[22],4.19
same,glycan array binding signal (z-score),[23],-0.739
same,glycan array binding signal (z-score),[24],3.22
same,glycan array binding signal (z-score),[25],0.401
same,glycan array binding signal (z-score),[26],-0.192
same,glycan array binding signal (z-score),[27],4.47
same,glycan array binding signal (z-score),[28],-0.201
same,glycan array binding signal (z-score),[29],4.37
same,glycan array binding signal (z-score),[30],-0.282
